Drawing on PubChem BioAssay, this text covers inhibition for 40 compounds.

Each structure is given as a SMILES string. A number with no mark means an inactive call. The source made the active and inactive calls. Rule as the data show it, unless noted: active = inhibition above about 25%; inactive = the rest.

Chain of Nuclear receptor coactivator 1 (Homo sapiens) (Q15788 whole entry, looked up, the tested form may be a part): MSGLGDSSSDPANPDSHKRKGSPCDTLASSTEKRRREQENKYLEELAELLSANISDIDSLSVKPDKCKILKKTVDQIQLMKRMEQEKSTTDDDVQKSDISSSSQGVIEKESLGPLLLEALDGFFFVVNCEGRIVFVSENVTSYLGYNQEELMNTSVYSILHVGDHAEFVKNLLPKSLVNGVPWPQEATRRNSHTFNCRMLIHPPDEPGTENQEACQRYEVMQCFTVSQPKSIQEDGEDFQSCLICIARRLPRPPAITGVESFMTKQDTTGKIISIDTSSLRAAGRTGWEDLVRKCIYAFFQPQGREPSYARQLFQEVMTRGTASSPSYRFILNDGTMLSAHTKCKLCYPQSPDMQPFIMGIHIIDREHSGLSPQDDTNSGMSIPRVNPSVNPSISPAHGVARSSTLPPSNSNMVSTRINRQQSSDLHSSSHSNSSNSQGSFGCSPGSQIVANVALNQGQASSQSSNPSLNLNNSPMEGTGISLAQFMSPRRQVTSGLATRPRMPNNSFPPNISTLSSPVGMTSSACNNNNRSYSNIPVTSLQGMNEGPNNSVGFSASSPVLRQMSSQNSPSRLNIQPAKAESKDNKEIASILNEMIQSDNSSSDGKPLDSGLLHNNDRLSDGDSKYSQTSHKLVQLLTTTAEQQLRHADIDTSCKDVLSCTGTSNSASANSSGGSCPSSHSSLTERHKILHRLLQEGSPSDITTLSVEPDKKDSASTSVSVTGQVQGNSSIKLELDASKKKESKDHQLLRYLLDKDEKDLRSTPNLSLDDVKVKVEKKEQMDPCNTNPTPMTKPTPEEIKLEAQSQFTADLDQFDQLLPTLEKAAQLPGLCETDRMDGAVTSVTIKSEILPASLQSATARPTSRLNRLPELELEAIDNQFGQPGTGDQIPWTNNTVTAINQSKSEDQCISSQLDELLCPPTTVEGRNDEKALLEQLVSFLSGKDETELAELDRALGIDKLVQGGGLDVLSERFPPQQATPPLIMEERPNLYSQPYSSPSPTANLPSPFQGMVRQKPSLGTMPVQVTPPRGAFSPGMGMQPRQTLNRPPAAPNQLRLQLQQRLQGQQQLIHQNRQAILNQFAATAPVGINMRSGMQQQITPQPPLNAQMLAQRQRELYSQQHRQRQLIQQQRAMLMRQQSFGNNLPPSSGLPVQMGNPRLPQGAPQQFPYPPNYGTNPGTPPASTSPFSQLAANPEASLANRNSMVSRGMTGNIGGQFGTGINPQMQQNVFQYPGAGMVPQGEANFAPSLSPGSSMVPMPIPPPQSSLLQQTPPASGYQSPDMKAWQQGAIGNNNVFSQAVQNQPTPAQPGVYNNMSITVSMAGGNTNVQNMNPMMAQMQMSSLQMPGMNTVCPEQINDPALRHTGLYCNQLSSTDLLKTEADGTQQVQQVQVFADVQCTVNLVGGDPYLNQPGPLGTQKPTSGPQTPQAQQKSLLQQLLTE

One test concerns the target Nuclear receptor coactivator 1 (Homo sapiens) (UniProt Q15788). The experiment in a line: NCOA1 GAL4-fusion reporter inhibition – cell-based, luminescence, quadruplicate, confirmation (AID 588820;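 active = mean inhibition above 46.68%, the untreated control wells mean plus 3 SD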;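 also: 0% = DMSO wells and 100% = gossypol 36 µM treated wells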). The note with it: HEK293 GAL4-SRC1 luciferase reporter, at 3.6 µM, active compounds read high.
`S=c1[nH]nc(C2CCCCC2)n1/N=C/c1ccncc1`: the inhibition is 64.6% (active).

With `Cc1ccc2nc(-c3ccccc3)cn2c1`, the inhibition was -44.9%.

For `CN1CCN(c2ccc(NC(=O)N3CCc4ccccc43)cc2)CC1`, the inhibition was -43.7%.

As for `O=C1CCCCC1Sc1nnc(-c2ccc3c(c2)OCO3)o1` (stereo not given), the inhibition was -129%.

`Brc1cccc(CSc2nnc(-c3ccncc3)o2)c1`: the inhibition was 44.4%.

Regarding `S=C(c1ccc(-c2ccccc2)cc1)N1CCOCC1`, the inhibition is 33.3%.

On to `COc1cccc(Nc2ncnc3ccc(Br)cc23)c1`, for which the inhibition is 51% (active).

For `COCCn1c(C)cc(C2=NNC(=NC3CC3)SC2)c1C`, the inhibition is 85.7% (active).

Regarding `Cc1ccc(C(=O)Nc2cnc3ccccc3c2)cc1`, the inhibition is -70.2%.

Turning to `CCN(c1ccc(OC)cc1)c1ncnc2nc[nH]c12`, the inhibition was 67.2% (active).

For `OCCN1CCN(c2ncnc3ccc(Br)cc23)CC1`, the inhibition was 65.8% (active).

In the case of `O=C(O)C1CC=CCC1C(=O)Nc1ccc2c(c1)OCCO2` (stereo not given), the inhibition is -47.1%.

Take `CCCN1C=CC(=C2C(=O)c3ccccc3C2=O)C=C1`: the inhibition was -14.4%.

As to `Nc1ncnc(N2CCc3ccccc32)c1[N+](=O)[O-]`, the inhibition is 75.9% (active).

Take `CCN(CC)c1ccc(/C=N/NC(=O)c2nnn(-c3nonc3N)c2C(C)C)c(O)c1`: the inhibition was 68.7% (active).

For `COCCNc1nc(Oc2cncc(Cl)c2)c2sccc2n1`, the inhibition was 44.3%.

As to `Cc1cc(Sc2nnc(/N=C/N(C)C)s2)c2ccccc2n1`, the inhibition was 2.4%.

In the case of `CN(Cc1nccs1)C(=O)c1cc(COc2cccc3cnccc23)on1`, the inhibition is 19.8%.

Take `CC(=O)/C(N=Nc1ccc2c(c1)OCCO2)=C(\C)O`: the inhibition is 22.6%.

On to `Cc1cc(C(=O)COc2cccnc2[N+](=O)[O-])c(C)n1-c1ccccc1`, for which the inhibition is -11.3%.

On to `Cc1cc(/C=N/Nc2ncnc(N)c2[N+](=O)[O-])c(C)n1-c1ccccc1`, for which the inhibition was -28.1%.

Consider `c1cc(-c2nnc3sc(C4CCCCC4)nn23)ccn1`, for which the inhibition was 58.2% (active).

As to `COc1ccc(N(C(=O)CCl)C(C(=O)NC2CCCCC2)c2cccnc2)cc1` (stereo not given), the inhibition is 38.8%.

On to `O=C(Nc1ccc(C(=O)N2CCOCC2)cc1)Nc1cccc(C(F)(F)F)c1`, for which the inhibition was 64.3% (active).

`CCCC(=O)NC(c1ccc(Cl)cc1Cl)c1ccc2cccnc2c1O` (stereo not given): the inhibition is 45.7%.

For the compound `CC(/C=C1\SC(=O)N(CCCC(=O)O)C1=O)=C\c1ccccc1`, the inhibition is 71.9% (active).

On to `CN(C)c1ccc(C(=S)Nc2ccccc2)cc1`, for which the inhibition was -21.5%.

Take `Cc1ccc(C(=O)CN2C(=O)c3ccccc3S2(=O)=O)cc1`: the inhibition is -23.7%.

Turning to `CC(=O)Nc1nc(-c2ccc3c(c2)CC(C)N3C(=O)C2CC2)c(C)s1` (stereo not given), the inhibition was 50.6% (active).

On to `CN(C)C(=O)c1cccc(-c2cnc3sc(NCc4ccc5c(c4)OCO5)nn23)c1`, for which the inhibition was 51.8% (active).

As to `Cc1ccc(/C=C2\SC(=S)N(CCCC(=O)NNC(=O)c3ccccc3O)C2=O)cc1`, the inhibition was 74.7% (active).

Consider `COc1ccc(-n2c(C)c([N+](=O)[O-])c3ccc(O)c(CN4CCCCC4)c32)cc1`, for which the inhibition was 54.9% (active).

Consider `c1ccc(CCc2nn3c(-c4ccncc4)nnc3s2)cc1`, for which the inhibition was 57.3% (active).

Turning to `OCCN(CCO)CC(O)COc1ccc(C23CC4CC(CC(C4)C2)C3)cc1` (stereo not given), the inhibition is 15.1%.

For the compound `Cc1ccc2occ(/C=N/NC(=O)[C@@H](N)Cc3ccccc3)c(=O)c2c1`, the inhibition was 15.7%.

In the case of `CCn1c(Oc2ccccc2F)nc2c1c(=O)n(C)c(=O)n2C`, the inhibition is 64.4% (active).

`O=C(c1cncc(Br)c1)N1CCc2ccccc2C1`: the inhibition is 46.3%.

Turning to `O=C(NC1CCCCC1)C(c1cccnc1)N(C(=O)CCl)c1ccc(F)cc1` (stereo not given), the inhibition was 20.8%.

On to `COc1ccc(/C=C2/SC(=S)N(CCCC(=O)Nc3ccccc3C(=O)O)C2=O)cc1`, for which the inhibition is -7.34%.

For the compound `CCc1ccc(-c2nc(CSCC(=O)NCc3ccco3)c(C)o2)cc1`, the inhibition is 33.9%.

Tested on in the next test: not listed separately
The experiment in a line: repression of VP16-driven luciferase reporter – cell-based, luminescence, high throughput, counter-screen for SRC1 inhibitor project (AID 588824). The following applies: cell-based VP16 transactivation luciferase luminescence; at 3.6 µM; active compounds read high.
With `S=c1[nH]nc(C2CCCCC2)n1/N=C/c1ccncc1`, the inhibition is 60.1% (active).

Regarding `Cc1ccc2nc(-c3ccccc3)cn2c1`, the inhibition was -21.6%.

With `CN1CCN(c2ccc(NC(=O)N3CCc4ccccc43)cc2)CC1`, the inhibition was -20.3%.

For the compound `O=C1CCCCC1Sc1nnc(-c2ccc3c(c2)OCO3)o1` (stereo not given), the inhibition was -49.6%.

On to `Brc1cccc(CSc2nnc(-c3ccncc3)o2)c1`, for which the inhibition is 26.9% (active).

Consider `S=C(c1ccc(-c2ccccc2)cc1)N1CCOCC1`, for which the inhibition was -6.87%.

With `COc1cccc(Nc2ncnc3ccc(Br)cc23)c1`, the inhibition is 30.9% (active).

For the compound `COCCn1c(C)cc(C2=NNC(=NC3CC3)SC2)c1C`, the inhibition was 86.1% (active).

Regarding `Cc1ccc(C(=O)Nc2cnc3ccccc3c2)cc1`, the inhibition is 23.4%.

With `CCN(c1ccc(OC)cc1)c1ncnc2nc[nH]c12`, the inhibition is 48.6% (active).

`OCCN1CCN(c2ncnc3ccc(Br)cc23)CC1`: the inhibition is 44.5% (active).

With `O=C(O)C1CC=CCC1C(=O)Nc1ccc2c(c1)OCCO2` (stereo not given), the inhibition was -8.13%.

With `CCCN1C=CC(=C2C(=O)c3ccccc3C2=O)C=C1`, the inhibition was 38% (active).

On to `Nc1ncnc(N2CCc3ccccc32)c1[N+](=O)[O-]`, for which the inhibition is 61.2% (active).

In the case of `CCN(CC)c1ccc(/C=N/NC(=O)c2nnn(-c3nonc3N)c2C(C)C)c(O)c1`, the inhibition was 65.5% (active).

With `COCCNc1nc(Oc2cncc(Cl)c2)c2sccc2n1`, the inhibition is 32.8% (active).

Turning to `Cc1cc(Sc2nnc(/N=C/N(C)C)s2)c2ccccc2n1`, the inhibition is 33.8% (active).

`CN(Cc1nccs1)C(=O)c1cc(COc2cccc3cnccc23)on1`: the inhibition was 34.7% (active).

Regarding `CC(=O)/C(N=Nc1ccc2c(c1)OCCO2)=C(\C)O`, the inhibition is -66.6%.

Regarding `Cc1cc(C(=O)COc2cccnc2[N+](=O)[O-])c(C)n1-c1ccccc1`, the inhibition was -70.8%.

Regarding `Cc1cc(/C=N/Nc2ncnc(N)c2[N+](=O)[O-])c(C)n1-c1ccccc1`, the inhibition is -10.1%.

`c1cc(-c2nnc3sc(C4CCCCC4)nn23)ccn1`: the inhibition is 51% (active).

For the compound `COc1ccc(N(C(=O)CCl)C(C(=O)NC2CCCCC2)c2cccnc2)cc1` (stereo not given), the inhibition was 51.5% (active).

Turning to `O=C(Nc1ccc(C(=O)N2CCOCC2)cc1)Nc1cccc(C(F)(F)F)c1`, the inhibition was 38.8% (active).

On to `CCCC(=O)NC(c1ccc(Cl)cc1Cl)c1ccc2cccnc2c1O` (stereo not given), for which the inhibition is 48% (active).

As for `CC(/C=C1\SC(=O)N(CCCC(=O)O)C1=O)=C\c1ccccc1`, the inhibition is 69.2% (active).

Take `CN(C)c1ccc(C(=S)Nc2ccccc2)cc1`: the inhibition was -24.4%.

`Cc1ccc(C(=O)CN2C(=O)c3ccccc3S2(=O)=O)cc1`: the inhibition is 41.4% (active).

Consider `CC(=O)Nc1nc(-c2ccc3c(c2)CC(C)N3C(=O)C2CC2)c(C)s1` (stereo not given), for which the inhibition was 62.7% (active).

Take `CN(C)C(=O)c1cccc(-c2cnc3sc(NCc4ccc5c(c4)OCO5)nn23)c1`: the inhibition is 33.7% (active).

Regarding `Cc1ccc(/C=C2\SC(=S)N(CCCC(=O)NNC(=O)c3ccccc3O)C2=O)cc1`, the inhibition is 58.3% (active).

As to `COc1ccc(-n2c(C)c([N+](=O)[O-])c3ccc(O)c(CN4CCCCC4)c32)cc1`, the inhibition was 39.5% (active).

As to `c1ccc(CCc2nn3c(-c4ccncc4)nnc3s2)cc1`, the inhibition is 41.1% (active).

With `OCCN(CCO)CC(O)COc1ccc(C23CC4CC(CC(C4)C2)C3)cc1` (stereo not given), the inhibition is 8.76%.

`Cc1ccc2occ(/C=N/NC(=O)[C@@H](N)Cc3ccccc3)c(=O)c2c1`: the inhibition was 23.3%.

For the compound `CCn1c(Oc2ccccc2F)nc2c1c(=O)n(C)c(=O)n2C`, the inhibition was 47.2% (active).

Regarding `O=C(c1cncc(Br)c1)N1CCc2ccccc2C1`, the inhibition was 29.3% (active).

For `O=C(NC1CCCCC1)C(c1cccnc1)N(C(=O)CCl)c1ccc(F)cc1` (stereo not given), the inhibition is 65.1% (active).

As for `COc1ccc(/C=C2/SC(=S)N(CCCC(=O)Nc3ccccc3C(=O)O)C2=O)cc1`, the inhibition is 7.32%.

With `CCc1ccc(-c2nc(CSCC(=O)NCc3ccco3)c(C)o2)cc1`, the inhibition was 24.5%.
